These results are taken from PubChem BioAssay (Tox21).

Values joined by “and” are separate entries in the source; they are usually repeats but may differ in a detail not shown here. Equal values may be shown once. Results filed as inconclusive are left out. Active and inactive are the calls of the source. Unless noted, the call rests on the fitted dose curve; in most records, active means well fitted curve in the direction sought with a large enough effect in the repeat runs; inconclusive means weak or mixed curves; inactive means no such curve, though single readings can be large; an effect the other way counts as inactive or inconclusive.

Assay [1] can be described thus: qHTS assay to identify small molecule agonists of the androgen receptor (AR) signaling pathway in the presence of an antagonist - cell viability counter screen (AID 1259379). Further: nearly all actives have a fitted effect of over 25% in size. Further: potency means the concentration at half of the fitted maximal effect. A digest of the protocol:
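In MDA-kb2 cells (human breast carcinoma, MMTV-luciferase), compounds at 15 concentrations plus 3.0uM nilutamide; 16 hr, 37C, 0% CO2; CellTiter-Fluor fluorescence read for viability.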
(In general: qHTS replaces the single test concentration by a dilution series.)

For assay [2], the target named is Estrogen receptor (Homo sapiens) (UniProt P03372). Briefly: qHTS assay to identify small molecule agonists of the estrogen receptor alpha (ER-alpha) signaling pathway in the presence of an antagonist (AID 1259383; calls by dose curve; further: nearly all actives have a fitted effect of over 15% in size; further: potency means the concentration at half of the fitted maximal effect; on activation: top concentration of the series differs between compounds). Put shortly: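 In VM7Luc4E2 cells, 4,000 per well, compounds at 15 concentrations were co-incubated 22hr at 37C with 10.0nM final ICI-182,780. Luminescence from the stably transfected 4×ERE-luciferase reporter was recorded 30min after ONE-Glo addition.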
Chain of Estrogen receptor (Homo sapiens) (P03372 whole entry, looked up): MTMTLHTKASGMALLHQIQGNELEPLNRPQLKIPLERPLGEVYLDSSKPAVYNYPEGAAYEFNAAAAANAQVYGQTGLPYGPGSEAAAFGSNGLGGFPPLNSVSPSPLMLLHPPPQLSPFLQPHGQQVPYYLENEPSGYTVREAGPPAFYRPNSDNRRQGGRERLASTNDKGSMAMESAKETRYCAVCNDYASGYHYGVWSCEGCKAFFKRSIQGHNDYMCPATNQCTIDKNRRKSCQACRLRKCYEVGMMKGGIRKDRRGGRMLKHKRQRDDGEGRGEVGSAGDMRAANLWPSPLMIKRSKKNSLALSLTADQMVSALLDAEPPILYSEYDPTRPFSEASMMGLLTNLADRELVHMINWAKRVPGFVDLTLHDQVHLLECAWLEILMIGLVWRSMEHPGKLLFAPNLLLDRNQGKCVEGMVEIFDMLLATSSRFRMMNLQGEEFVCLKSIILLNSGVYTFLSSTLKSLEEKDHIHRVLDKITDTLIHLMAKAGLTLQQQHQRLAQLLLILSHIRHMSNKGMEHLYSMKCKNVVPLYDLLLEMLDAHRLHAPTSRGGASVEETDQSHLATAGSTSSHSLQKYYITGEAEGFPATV

Assay [3] can be described thus: qHTS assay to identify small molecule agonists or antagonists of the thyroid stimulating hormone receptor (TSHR) signaling pathway - wild type cell line counter screen (AID 1259384; calls by dose curve). Put shortly:
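Wild-type HEK293 cells were plated 18 h at 37 C/5% CO2, pin-dosed with compound plus Ro20-1724 medium, held 30 min at room temperature, then given cAMP-d2 and anti-cAMP-cryptate; fluorescence was read after 1 h. Fifteen concentrations, triplicate.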

The target in assay [4] is Thyrotropin receptor (Homo sapiens) (UniProt P16473). Briefly: qHTS assay to identify small molecule antagonists of the thyroid stimulating hormone receptor (TSHR) signaling pathway (AID 1259385; calls by dose curve; further: nearly all actives have a fitted effect of over 20% in size). A digest of the protocol:
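TSHR-HEK293 cells were plated and held 18 h at 37C/5% CO2, then given compound plus Ro20-1724 and stimulated with TSH at 1.5 ng/mL final. After 30 min at room temperature, cAMP was detected with cAMP-d2/anti-cAMP-cryptate (1 h) by fluorescence.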

Assay [5] is described as follows: qHTS assay to identify small molecule agonists of the estrogen receptor alpha (ER-alpha) signaling pathway in the presence of an antagonist - cell viability counter screen (AID 1259386).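 Further: cells exposed to compounds for 22 h at 37 °C before the viability read; nearly all actives have a fitted effect of over 30% in size.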 Further: potency means the concentration at half of the fitted maximal effect. A digest of the protocol:
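Fluorescent CellTiter-Fluor viability signal from VM7Luc4E2 cells, with the reagent added during the final hour of a 22hr compound exposure at 37C in the presence of 10.0nM ICI-182,780.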

Assay [6] addresses Progesterone receptor (Homo sapiens) (UniProt P06401). Nature of the assay: qHTS assay to identify small molecule agonists of the progesterone receptor (PR) signaling pathway (AID 1346784; calls by dose curve; further: nearly all actives have a fitted effect of over 30% in size). Put shortly: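 Agonist qHTS: compounds pinned onto 3,000 PR-UAS-bla HEK 293T cells per well in charcoal-stripped serum medium, 16hr at 37C, then beta-lactamase activity measured by LiveBLAzer FRET fluorescence after 2 hours at room temperature.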

Assay [7] has the same target. Nature of the assay: qHTS assay to identify small molecule antagonists of the progesterone receptor (PR) signaling pathway (AID 1346795; active means well fitted inhibition curve with a large enough effect in the signal ratio in the repeat runs, not every such curve was filed as active; the % refers to the signal ratio). Put shortly:
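Antagonist mode with agonist R5020 at 1 nM final and 16 hr incubation at 37C. Reporter was beta-lactamase driven by UAS in HEK293T (PR-UAS-bla), 2% charcoal-stripped serum; signal from LiveBLAzer FRET substrate, 2 hr at room temperature.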

The nature of assay [8]: qHTS assay to identify small molecule antagonists of the progesterone receptor (PR) signaling pathway - cell viability counter screen (AID 1346798). Further: series mostly up to about 92 µM; nearly all actives have a fitted effect of over 50% in size. A digest of the protocol: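 Cytotoxicity read as CellTiter-Glo luminescence (30 min, room temperature) in the same wells as the beta-lactamase readout. HEK293T PR-UAS-bla cells in charcoal-stripped 2% FBS received compound and R5020, then 16 h at 37C, 5% CO2.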

Assay [9] is described as follows: qHTS assay to identify small molecule agonists of the progesterone receptor (PR) signaling pathway - cell viability counter screen (AID 1346799; calls by dose curve; further: nearly all actives have a fitted effect of over 45% in size). A digest of the protocol:
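Cytotoxicity measured by CellTiter-Glo luminescence (30 min, RT) in the same wells as the PR beta-lactamase agonist read. Those HEK293T cells had 16 h compound treatment at 37 C in 2% charcoal-stripped FBS medium.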

Assay [10] is described as follows: qHTS assay to identify small molecule antagonists of the TGF-beta/Smad signaling pathway - cell viability counter screen (AID 1346824). Further: nearly all actives have a fitted effect of over 50% in size. Put shortly:
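SBE-bla HEK 293T cells were plated overnight at 37 C, then given compounds in DMSO plus TGF-beta1 (added as 0.25 ng/mL solution) for 5 hr. After the bla read, CellTiter-Glo was added to the same wells and luminescence read after 30 min at room temperature.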

The nature of assay [11]: qHTS assay to identify small molecule agonists of the TGF-beta/Smad signaling pathway - cell viability counter screen (AID 1346829). Further: top concentration of the series differs between compounds; nearly all actives have a fitted effect of over 45% in size. A digest of the protocol: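 After overnight seating at 37 C and 5% CO2, reporter cells got compounds for 5 hr and FRET substrate for 2 hr; cell viability then came from CellTiter-Glo luminescence.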
A short description of assay [12]: qHTS assay to identify small molecule agonists of the TGF-beta/Smad signaling pathway (AID 1346859; active means well fitted activation curve with a large enough effect in the signal ratio in the repeat runs, not every such curve was filed as active; the % refers to the signal ratio; further: series mostly up to about 77 µM). A digest of the protocol: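 Fluorescence (ex 405 nm; em 460 and 530 nm) was read 2 h after LiveBLAzer FRET substrate at RT. The preceding compound treatment of overnight-plated SBE-bla HEK293T cells lasted 5 h at 37 C.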
Assay [13] is described as follows: qHTS assay to identify small molecule agonists of the estrogen receptor beta (ER-beta) signaling pathway - cell viability counter screen (AID 1259380). Further: nearly all actives have a fitted effect of over 30% in size. Put shortly: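 Viability of ER-beta-UAS-bla HEK293T cells was determined by CellTiter-Glo luminescence following 16 hr treatment with test compounds at 37C.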
Assay [14] deals with Androgen receptor (Homo sapiens) (UniProt P10275). Nature of the assay: qHTS assay to identify small molecule agonists of the androgen receptor (AR) signaling pathway in the presence of an antagonist (AID 1259381; calls by dose curve; further: nearly all actives have a fitted effect of over 15% in size; further: potency means the concentration at half of the fitted maximal effect). A digest of the protocol: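 Here, 15-concentration compound series were pin-transferred onto MDA-kb2 MMTV-luciferase cells already dosed with nilutamide (3.0uM final). After 16hr at 37C, ONE-Glo was added and luminescence read 30min later at room temperature.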
Chain of Androgen receptor (Homo sapiens) (P10275 whole entry, looked up): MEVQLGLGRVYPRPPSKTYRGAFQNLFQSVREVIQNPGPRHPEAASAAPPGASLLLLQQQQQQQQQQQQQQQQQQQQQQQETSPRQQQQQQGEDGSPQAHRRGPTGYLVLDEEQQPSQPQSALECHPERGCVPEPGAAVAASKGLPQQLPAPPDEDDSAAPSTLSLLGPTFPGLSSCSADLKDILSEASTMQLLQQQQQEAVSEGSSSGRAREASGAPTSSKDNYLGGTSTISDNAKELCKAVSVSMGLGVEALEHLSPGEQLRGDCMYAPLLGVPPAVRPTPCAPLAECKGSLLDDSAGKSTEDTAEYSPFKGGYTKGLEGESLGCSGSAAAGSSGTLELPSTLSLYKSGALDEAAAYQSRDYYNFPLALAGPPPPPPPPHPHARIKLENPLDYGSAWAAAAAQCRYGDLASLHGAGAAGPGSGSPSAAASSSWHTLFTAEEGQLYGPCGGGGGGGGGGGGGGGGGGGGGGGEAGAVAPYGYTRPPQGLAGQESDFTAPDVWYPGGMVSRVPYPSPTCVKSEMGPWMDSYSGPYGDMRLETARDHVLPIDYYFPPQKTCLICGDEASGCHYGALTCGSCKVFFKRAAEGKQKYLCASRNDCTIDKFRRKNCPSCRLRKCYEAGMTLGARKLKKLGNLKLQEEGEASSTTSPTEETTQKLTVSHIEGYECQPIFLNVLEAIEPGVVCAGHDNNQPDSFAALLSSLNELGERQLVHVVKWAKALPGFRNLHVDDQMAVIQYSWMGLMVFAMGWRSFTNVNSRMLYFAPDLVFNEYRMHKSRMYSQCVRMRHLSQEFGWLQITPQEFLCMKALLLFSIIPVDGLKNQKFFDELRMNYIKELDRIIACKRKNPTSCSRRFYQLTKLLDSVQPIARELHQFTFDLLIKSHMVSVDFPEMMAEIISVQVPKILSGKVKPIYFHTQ

In assay [15] the target is Thyrotropin-releasing hormone receptor (Homo sapiens) (UniProt P34981). Briefly: qHTS assay to identify small molecule antagonists of the thyrotropin-releasing hormone receptor (TRHR) signaling pathway (AID 1346877; active means well fitted inhibition curve with a large enough effect in the repeat runs, not every such curve was filed as active; further: series mostly up to about 51 µM). Put shortly: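 In this cell-based calcium flux format, HEK293 cells expressing TRHR received test compound for 5 min before the agonist TRH (1 nM final). Dye loading lasted 2 h at 37 °C.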
Chain of Thyrotropin-releasing hormone receptor (Homo sapiens) (P34981 whole entry, looked up): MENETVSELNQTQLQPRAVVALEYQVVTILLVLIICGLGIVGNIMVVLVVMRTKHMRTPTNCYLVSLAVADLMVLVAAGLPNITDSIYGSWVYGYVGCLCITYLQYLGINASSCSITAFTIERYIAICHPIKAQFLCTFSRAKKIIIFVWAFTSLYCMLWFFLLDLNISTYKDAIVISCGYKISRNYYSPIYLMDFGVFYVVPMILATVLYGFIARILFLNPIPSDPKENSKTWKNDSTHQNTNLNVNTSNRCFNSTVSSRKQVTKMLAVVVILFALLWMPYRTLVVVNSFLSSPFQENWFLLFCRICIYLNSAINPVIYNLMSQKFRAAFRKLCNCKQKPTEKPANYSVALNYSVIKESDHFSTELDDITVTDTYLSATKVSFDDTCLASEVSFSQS

For assay [16] the target is unchanged. Nature of the assay: qHTS assay to identify small molecule agonists of the thyrotropin-releasing hormone receptor (TRHR) signaling pathway (AID 1346891; calls by dose curve; further: series mostly up to about 58 µM). A digest of the protocol:
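Agonist-mode intracellular calcium readout: kinetic fluorescence over 3 min at 1 s intervals after compound addition to TRHR-HEK293 cells (18 h seeded, 2 h dye-loaded at 37 C). Fifteen concentrations, triplicates.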

Assay [17] concerns the target Estrogen receptor beta (Homo sapiens) (UniProt Q92731). Briefly: qHTS assay to identify small molecule agonists of the estrogen receptor beta (ER-beta) signaling pathway (AID 1259377; active means well fitted activation curve with a large enough effect in the signal ratio in the repeat runs, not every such curve was filed as active; the % refers to the signal ratio). Put shortly: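 Ratiometric beta-lactamase FRET read-out came after 2 h substrate loading at room temperature. It followed 16 h compound treatment at 37C of GripTite HEK293T cells carrying a UAS-bla reporter, plated in 2% charcoal-stripped FBS medium.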

Assay [18] has the same target. Briefly: qHTS assay to identify small molecule antagonists of the estrogen receptor beta (ER-beta) signaling pathway (AID 1259378; active means well fitted inhibition curve with a large enough effect in the signal ratio in the repeat runs, not every such curve was filed as active; the % refers to the signal ratio). Put shortly: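 ER-beta-UAS-bla HEK293T (GripTite) cells in 2% charcoal-stripped FBS medium were preincubated 6 hr at 37C, dosed with compound, then stimulated with 1 nM E2 (final) for 16 hr; beta-lactamase reporter read by B/G FRET fluorescence after 2 hr substrate loading.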

Assay [19] in a line: qHTS assay to identify small molecule antagonists of the estrogen receptor beta (ER-beta) signaling pathway - cell viability counter screen (AID 1259382). Further: series mostly up to about 92 µM; nearly all actives have a fitted effect of over 55% in size. Put shortly: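 Tox21 10K library tested in qHTS format on ER-beta-bla HEK293T cells stimulated with 1nM E2; 16 hr treatment at 37C. Same-well CellTiter-Glo luminescence served as the cell viability measure.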

Chain of Estrogen receptor beta (Homo sapiens) (Q92731 whole entry, looked up): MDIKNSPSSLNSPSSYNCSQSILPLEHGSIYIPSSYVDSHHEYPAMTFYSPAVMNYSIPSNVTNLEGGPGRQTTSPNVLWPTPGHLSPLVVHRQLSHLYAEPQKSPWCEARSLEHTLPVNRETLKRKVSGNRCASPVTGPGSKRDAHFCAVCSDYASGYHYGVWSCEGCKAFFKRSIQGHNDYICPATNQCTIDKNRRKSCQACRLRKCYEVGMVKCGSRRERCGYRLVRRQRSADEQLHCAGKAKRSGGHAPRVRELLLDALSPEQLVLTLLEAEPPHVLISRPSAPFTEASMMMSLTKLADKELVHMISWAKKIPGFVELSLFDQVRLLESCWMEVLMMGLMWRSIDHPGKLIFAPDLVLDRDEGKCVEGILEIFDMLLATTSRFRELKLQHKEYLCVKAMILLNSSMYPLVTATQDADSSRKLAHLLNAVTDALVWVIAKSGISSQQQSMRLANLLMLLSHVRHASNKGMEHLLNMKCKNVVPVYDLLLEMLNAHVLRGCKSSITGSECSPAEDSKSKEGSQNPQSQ
Chain of Progesterone receptor (Homo sapiens) (P06401 whole entry, looked up): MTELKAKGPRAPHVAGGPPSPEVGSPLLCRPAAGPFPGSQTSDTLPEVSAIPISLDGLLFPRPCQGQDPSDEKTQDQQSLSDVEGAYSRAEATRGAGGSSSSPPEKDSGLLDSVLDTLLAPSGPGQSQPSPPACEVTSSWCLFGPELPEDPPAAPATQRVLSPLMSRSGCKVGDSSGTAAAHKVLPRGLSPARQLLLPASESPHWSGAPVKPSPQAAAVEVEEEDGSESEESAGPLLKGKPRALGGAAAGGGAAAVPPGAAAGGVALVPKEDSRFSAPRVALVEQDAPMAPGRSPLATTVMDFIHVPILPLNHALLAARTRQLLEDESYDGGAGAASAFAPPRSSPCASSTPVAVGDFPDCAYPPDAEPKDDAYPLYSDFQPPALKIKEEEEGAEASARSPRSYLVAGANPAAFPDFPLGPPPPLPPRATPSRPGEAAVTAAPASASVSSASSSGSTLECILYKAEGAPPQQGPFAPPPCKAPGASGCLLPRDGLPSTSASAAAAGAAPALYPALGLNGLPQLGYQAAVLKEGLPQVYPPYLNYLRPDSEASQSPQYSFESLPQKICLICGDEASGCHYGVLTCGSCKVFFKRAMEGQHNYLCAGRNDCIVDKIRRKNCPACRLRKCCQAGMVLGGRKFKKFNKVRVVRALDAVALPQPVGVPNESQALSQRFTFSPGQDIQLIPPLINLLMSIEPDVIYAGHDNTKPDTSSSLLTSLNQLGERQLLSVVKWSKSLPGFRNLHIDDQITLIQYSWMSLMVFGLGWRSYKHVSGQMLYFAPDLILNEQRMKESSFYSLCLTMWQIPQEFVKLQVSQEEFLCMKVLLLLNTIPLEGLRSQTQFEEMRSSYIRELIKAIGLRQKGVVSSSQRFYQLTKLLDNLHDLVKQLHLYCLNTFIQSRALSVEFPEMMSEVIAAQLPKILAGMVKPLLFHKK
Chain of Thyrotropin receptor (Homo sapiens) (P16473 whole entry, looked up): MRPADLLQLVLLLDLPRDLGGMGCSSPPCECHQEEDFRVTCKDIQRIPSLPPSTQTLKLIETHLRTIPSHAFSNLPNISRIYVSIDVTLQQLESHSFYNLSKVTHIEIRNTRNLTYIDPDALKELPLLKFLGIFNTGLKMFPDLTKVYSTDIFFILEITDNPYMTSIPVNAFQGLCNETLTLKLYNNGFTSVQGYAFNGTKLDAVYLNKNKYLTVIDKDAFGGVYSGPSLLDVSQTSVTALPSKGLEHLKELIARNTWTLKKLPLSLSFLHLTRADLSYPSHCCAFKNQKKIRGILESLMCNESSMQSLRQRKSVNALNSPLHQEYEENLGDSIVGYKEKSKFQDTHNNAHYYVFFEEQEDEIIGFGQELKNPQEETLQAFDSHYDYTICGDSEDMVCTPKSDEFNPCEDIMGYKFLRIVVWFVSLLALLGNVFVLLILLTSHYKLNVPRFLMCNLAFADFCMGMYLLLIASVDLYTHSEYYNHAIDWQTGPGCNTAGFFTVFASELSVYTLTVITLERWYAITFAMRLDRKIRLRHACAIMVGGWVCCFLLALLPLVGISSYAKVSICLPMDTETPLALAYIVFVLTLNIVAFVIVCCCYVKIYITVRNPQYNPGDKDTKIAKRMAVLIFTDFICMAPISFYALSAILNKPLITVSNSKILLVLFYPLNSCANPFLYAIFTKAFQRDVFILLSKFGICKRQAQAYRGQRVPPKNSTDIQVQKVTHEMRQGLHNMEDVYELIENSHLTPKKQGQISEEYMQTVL

As to `Nc1ccc(S(=O)(=O)Nc2nccs2)cc1`, the Potency entry in assay [1], in assay [2], in assay [5], in [6], in assay [8] and in assay [9] was “inactive” throughout. In addition, in assay [11], the Potency result was “inactive”. Besides, the compound was classed as inactive in assay [3], in assay [4], in assay [7], in assay [10] and in [12].

On to `Oc1ccc(/C=C/c2cc(O)cc(O)c2)cc1`, for which the Potency entry in [1], in assay [13], in assay [5], in [8], in assay [9] and in assay [11] was “inactive” in each case. The Potency in [14] was 1.95 µM (active); in [2], 4.37 µM (active) and 8.63 µM (active) and 13.3 µM (active). The compound was called inactive in assay [3], in assay [4], in assay [10], in assay [12], in assay [15] and in assay [16].

Consider `O=C(O)c1cccnc1`, for which the result in assay [17], in [3], in assay [4], in assay [7], in [10] and in assay [12] was inactive. Also, the call in [15] and in assay [16] was inactive. For the same compound, the Potency result in assay [18], in assay [1], in assay [5], in assay [6], in assay [8] and in assay [9] was “inactive” in each case. In [11], the Potency entry is “inactive”.

As to `O=C(O)c1cc(N=Nc2ccc(S(=O)(=O)Nc3ccccn3)cc2)ccc1O`, the compound was classed as inactive in assay [17], in assay [3], in [4], in assay [7], in [10] and in assay [12]. Further, the Potency entry in [18], in [13], in assay [19], in [6], in assay [8] and in [9] was “inactive” in each case. In addition, the Potency result in assay [11] is “inactive”. Also, the Potency in assay [1] is 30.7 µM (active) and 30.6 µM (active); in [5], 61.3 µM (active) and 30.6 µM (active) and 29.8 µM (active).

Consider `CCCC(O)C(CC)CO` (stereo unspecified), for which the result in assay [17], in assay [7], in assay [10] and in assay [12] was inactive. Besides, the Potency result in assay [18], in assay [1], in assay [2], in [5], in assay [6] and in [8] was “inactive” in each case. The Potency entry in [9] and in [11] was “inactive” throughout.

Take `O=C(c1ccccc1)c1ccccc1`: the Potency entry in assay [1], in assay [13], in [14], in assay [19], in [5] and in assay [6] was “inactive” in each case. Further, the Potency result in assay [8], in assay [9] and in assay [11] was “inactive” throughout. The call in assay [7] and in [12] was inactive.

Take `NC(=O)c1ccccc1O`: the result in assay [17], in assay [3], in assay [4], in assay [7], in assay [10] and in assay [12] was inactive. Besides, the compound was called inactive in assay [15] and in assay [16]. In addition, the Potency result in assay [18], in [1], in [19], in [2], in [5] and in [6] was “inactive” each time. For the same compound, the Potency entry in assay [8], in assay [9] and in assay [11] was “inactive” in each case.

Turning to `CCCCOC(=O)CC(CC(=O)OCCCC)(OC(C)=O)C(=O)OCCCC`, the compound was called inactive in assay [17], in assay [7], in assay [10], in assay [12], in [15] and in assay [16]. For the same compound, the Potency entry in assay [18], in assay [1], in assay [19], in [5], in assay [6] and in [8] was “inactive” throughout. The Potency result in [9] and in [11] was “inactive” each time.

As to `O=C(O)CCCCC(=O)O`, the Potency entry in assay [1], in assay [13], in [19], in [2], in [5] and in assay [6] was “inactive” throughout. Moreover, the Potency entry in assay [8], in [9] and in [11] was “inactive” throughout. For the same compound, the result in assay [3], in assay [4], in [7], in assay [10], in assay [12] and in [15] was inactive. In addition, the outcome in [16] was inactive.
